Results filed as inconclusive are left out. Activity calls are given as the source filed them. Unless noted, calls come from the whole dose curve; as a rule, active = well fitted curve in the direction sought with a large enough effect in the repeat runs; inconclusive = weak or mixed curves; inactive = no such curve, though single readings can be large; an effect the other way counts as inactive or inconclusive.
How the values were obtained:
[1] = qHTS assay to identify small molecule antagonists of the vitamin D receptor (VDR) signaling pathway - cell viability counter screen (AID 743225); note: nearly all actives have a fitted effect of over 50% in size
How it was run: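 Compounds were pinned onto VDR-bla HEK 293T cells together with 1-alpha,25-dihydroxyvitamin D3 at 3 nM final. After 16 h at 37C and 5% CO2 plus the reporter readout, cell viability was measured by CellTiter-Glo luminescence (30 min, room temperature).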

[2] = qHTS assay to identify small molecule agonists of the NFkB signaling pathway (AID 1159509; active = well fitted curve in the direction sought with a large enough effect in the signal ratio in the repeat runs, not every such curve was filed as active; the % refers to the signal ratio)
How it was run: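 ME-180 NFkB-bla, 2,000 cells/well, overnight plating; cpd pinned in DMSO, 5 h 37 C; B/G FRET substrate 1.5 h RT; ex 405, em 460/530 nm.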

[3] = qHTS assay to identify small molecule agonists of the NFkB signaling pathway - cell viability counter screen (AID 1159515; calls by dose curve; note: nearly all actives have a fitted effect of over 55% in size)
How it was run: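 NFkB-bla ME-180 cells, 2,000/well, were plated overnight at 37 C, 5% CO2, then exposed to compounds in DMSO for 5 hr. After the bla FRET read, CellTiter-Glo was added to the same wells; luminescence was read after 30 min at room temperature.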

[4] = qHTS assay to identify small molecule agonists of the endoplasmic reticulum stress response signaling pathway (AID 1159516; active = well fitted activation curve with a large enough effect in the signal ratio in the repeat runs, not every such curve was filed as active; the % refers to the signal ratio)
How it was run: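 CellSensor ESRE-bla HeLa cells, carrying a beta-lactamase reporter driven by the ER stress response element, were plated overnight and exposed to compounds for 5 hr at 37 C. Reporter activity was read as FRET substrate fluorescence after 2 hr at room temperature.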

[5] = qHTS assay to identify small molecule agonists of the endoplasmic reticulum stress response signaling pathway - cell viability counter screen (AID 1159517; calls by dose curve; note: nearly all actives have a fitted effect of over 50% in size)
How it was run: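 HeLa cells carrying an ESRE-driven beta-lactamase reporter receive compound for 5 hr at 37 C. Cell viability is then gauged with CellTiter-Glo by luminescence, 30 min at room temperature.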

[6] = qHTS assay to identify small molecule antagonists of the retinoid-related orphan receptor gamma (ROR-gamma) signaling pathway - cell viability counter screen (AID 1159520); note: nearly all actives have a fitted effect of over 50% in size
How it was run: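 Cytotoxicity was read from cellular ATP (CellTiter-Glo luminescence) after 16 hr at 37 C with 1 uM doxycycline induction. The inducer was added 2 hr after compound transfer to Tet-on ROR gamma CHO cells.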

[7] = target: Nuclear receptor ROR-gamma (Homo sapiens) (UniProt P51449); experiment: qHTS assay to identify small molecule antagonists of the retinoid-related orphan receptor gamma (ROR-gamma) signaling pathway (AID 1159521;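 note: CHO cells with doxycycline inducible ROR-gamma driving an RORE luciferase reporter; top concentration of the series differs between compounds; nearly all actives have a fitted effect of over 50% in size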)
How it was run: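 Test compounds were applied to Tet-on RORγ CHO cells 2 h ahead of doxycycline hyclate (1 uM final). Luciferase reporter activity was quantified by luminescence after 16 h at 37 C and 5% CO2.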

[8] = qHTS assay to identify small molecule agonists of the AP-1 signaling pathway - cell viability counter screen (AID 1159525; calls by dose curve; note: nearly all actives have a fitted effect of over 55% in size)
How it was run: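 Luminescent ATP readout (Cell Titer Glo, 30 min RT), normalised to DMSO and tetra n-octyl ammonium bromide controls. Cells were ME-180 AP-1-bla in 0.5% dialyzed FBS Opti-MEM, with a 5 h, 37 °C compound exposure.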

[9] = qHTS assay to identify small molecule agonists of the AP-1 signaling pathway (AID 1159526; calls by dose curve)
[10] = target: Retinoic acid receptor RXR-alpha (Homo sapiens) (UniProt P19793); experiment: qHTS assay to identify small molecule agonists of the RXR signaling pathway (AID 1159527; calls by dose curve; note: nearly all actives have a fitted effect of over 35% in size)
Chain of Retinoic acid receptor RXR-alpha (Homo sapiens) (P19793 whole entry, looked up): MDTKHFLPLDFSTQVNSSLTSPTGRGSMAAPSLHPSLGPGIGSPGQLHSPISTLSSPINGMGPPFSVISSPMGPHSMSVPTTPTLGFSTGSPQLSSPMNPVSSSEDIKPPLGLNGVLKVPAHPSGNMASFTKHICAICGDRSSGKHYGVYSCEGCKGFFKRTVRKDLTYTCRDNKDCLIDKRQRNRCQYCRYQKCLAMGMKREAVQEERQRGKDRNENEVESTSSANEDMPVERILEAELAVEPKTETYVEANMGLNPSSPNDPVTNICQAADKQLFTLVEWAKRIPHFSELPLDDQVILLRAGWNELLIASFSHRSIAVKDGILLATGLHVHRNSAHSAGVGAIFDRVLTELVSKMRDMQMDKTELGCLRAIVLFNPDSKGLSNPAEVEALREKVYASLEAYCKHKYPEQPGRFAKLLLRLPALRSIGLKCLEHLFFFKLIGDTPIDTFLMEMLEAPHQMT
How it was run: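 Using 9-cis retinoic acid as the reference agonist, chemicals were tested in HEK 293T cells […] for 16 hr; substrate loading lasted 2 hr at room temperature.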

[11] = qHTS assay to identify small molecule antagonists of the retinoid acid receptor (RAR) signaling pathway - cell viability counter screen (AID 1159551); note: nearly all actives have a fitted effect of over 35% in size
How it was run: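 C3RL4 cells were seeded overnight at 37 C, then treated with compounds plus 1 uM (final) retinol for 6 h at 37 C. Viability was read as ATP by CellTiter-Glo luminescence after 30 min at room temperature.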

[12] = qHTS assay to identify small molecule antagonists of the retinoic acid receptor (RAR) signaling pathway (AID 1159552; note: nearly all actives have a fitted effect of over 50% in size)
How it was run: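 Test chemicals and DMSO controls were pin-transferred onto C3RL4 cells a day after seeding; retinol (1 uM final) followed at once. Luminescent reporter output was quantified after 6 hr of co-incubation and 30 min with detection reagent.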

[13] = qHTS assay to identify small molecule agonists of the retinoic acid receptor (RAR) signaling pathway (AID 1159553); conditions: C3RL4 RARE luciferase reporter, agonist, 6 h; activation: at 73.3 µM (top of the series)
How it was run: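 C3RL4 cells carrying a RARE luciferase reporter were plated overnight at 37 C, then exposed to compounds in DMSO for 6 hr at 37 C and 5% CO2. Luminescence was read 30 min after luciferase reagent addition at room temperature.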

[14] = qHTS assay to identify small molecule antagonists of the estrogen related receptor (ERR) signaling pathway from Tox21 library - cell viability counter screen (AID 1224834); note: nearly all actives have a fitted effect of over 30% in size
How it was run: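 ERR reporter cells were plated 6 h before compound addition, then exposed to test compounds in DMSO for 17.5 h at 37 C. Viability was read as CellTiter-Fluor fluorescence after a 30-minute incubation at 37 C.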

[15] = target: Luciferin 4-monooxygenase (Photinus pyralis) (UniProt P08659); experiment: qHTS assay to identify small molecule inhibitors of firefly luciferase (AID 1224835); note: nearly all actives have a fitted effect of over 25% in size; note: potency is the fitted concentration of half-maximal effect
Chain of Luciferin 4-monooxygenase (Photinus pyralis) (P08659 whole entry, looked up): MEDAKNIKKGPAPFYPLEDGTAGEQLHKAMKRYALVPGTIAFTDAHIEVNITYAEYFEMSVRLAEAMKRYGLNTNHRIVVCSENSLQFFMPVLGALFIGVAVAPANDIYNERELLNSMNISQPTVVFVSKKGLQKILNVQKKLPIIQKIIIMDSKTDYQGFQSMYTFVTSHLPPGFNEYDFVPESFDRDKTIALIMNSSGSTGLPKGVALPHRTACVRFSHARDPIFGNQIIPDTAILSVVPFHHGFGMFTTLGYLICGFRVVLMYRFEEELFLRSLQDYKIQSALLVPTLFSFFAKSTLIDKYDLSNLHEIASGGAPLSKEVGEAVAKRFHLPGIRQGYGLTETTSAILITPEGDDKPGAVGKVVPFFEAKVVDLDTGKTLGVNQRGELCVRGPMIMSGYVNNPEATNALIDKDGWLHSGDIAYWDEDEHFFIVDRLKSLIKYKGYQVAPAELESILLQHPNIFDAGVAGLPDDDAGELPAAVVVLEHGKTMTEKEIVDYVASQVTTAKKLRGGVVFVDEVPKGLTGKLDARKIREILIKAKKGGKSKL
How it was run: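 Inhibition of purified Photinus luciferase is measured by luminescence. Substrate levels (D-luciferin, ATP) sit at their KM values. Each compound is tested in a concentration series.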

[16] = qHTS assay to identify small molecule agonists of the constitutive androstane receptor (CAR) signaling pathway - cell viability counter screen (AID 1224836); note: nearly all actives have a fitted effect of over 45% in size
How it was run: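 23 h treatment, 37 C, 5% CO2. Cell line: HepG2 stably expressing hCAR with a CYP2B6-2.2kb construct. Co-treatment: PK11195, 0.75 uM final. Read-out: CellTiter-Fluor fluorescence intensity.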

[17] = target: Nuclear receptor subfamily 1 group I member 3 (Homo sapiens) (UniProt Q14994); experiment: qHTS assay to identify small molecule antagonists of the constitutive androstane receptor (CAR) signaling pathway (AID 1224838); note: nearly all actives have a fitted effect of over 40% in size
Chain of Nuclear receptor subfamily 1 group I member 3 (Homo sapiens) (Q14994 whole entry, looked up): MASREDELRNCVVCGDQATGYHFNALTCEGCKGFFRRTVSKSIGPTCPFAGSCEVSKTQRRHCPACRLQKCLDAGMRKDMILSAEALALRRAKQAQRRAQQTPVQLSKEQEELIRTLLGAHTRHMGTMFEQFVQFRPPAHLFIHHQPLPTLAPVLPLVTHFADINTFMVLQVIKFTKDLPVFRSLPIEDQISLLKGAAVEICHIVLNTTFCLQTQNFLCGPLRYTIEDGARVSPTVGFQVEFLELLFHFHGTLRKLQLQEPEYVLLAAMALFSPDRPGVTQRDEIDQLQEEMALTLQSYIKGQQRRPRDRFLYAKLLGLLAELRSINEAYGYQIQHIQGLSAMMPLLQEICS
How it was run: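 HepG2 cells stably co-transfected with hCAR and a CYP2B6-2.2kb luciferase reporter were seeded 4 h before compound addition at 15 concentrations. Cells were stimulated with 50 nM CITCO (final) for 24 h at 37 C; luciferase luminescence was then read.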

[18] = qHTS assay to identify small molecule agonists of the vitamin D receptor (VDR) signaling pathway - cell viability counter screen (AID 743224); note: nearly all actives have a fitted effect of over 50% in size
How it was run: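 VDR-bla cells were preincubated 4 h at 37C/5% CO2, then exposed to compounds for 16 h. After the 2 h room-temperature bla FRET read, CellTiter-Glo was added to the same wells and luminescence read after 30 min.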

[19] = qHTS assay to identify small molecule agonists of the RXR signaling pathway - cell viability counter screen (AID 1159529); note: nearly all actives have a fitted effect of over 50% in size
How it was run: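 Compounds dissolved in DMSO were pinned onto HEK 293T cells carrying a beta-lactamase reporter under RXR-alpha control and incubated 16 hr. Cytotoxicity was then quantified by CellTiter-Glo luminescence.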

[20] = qHTS assay to identify small molecule antagonists of the constitutive androstane receptor (CAR) signaling pathway - cell viability counter screen (AID 1224837); note: nearly all actives have a fitted effect of over 45% in size
How it was run: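 HepG2 cells stably expressing hCAR and a CYP2B6-2.2kb reporter were plated and pre-incubated 4 hr at 37 C/5% CO2, then given compounds at 15 concentrations plus 50 nM CITCO (final). After 23 hr, viability was read by CellTiter-Fluor fluorescence.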

Measured: Potency

CC(C)COC(=O)COc1ccc(Cl)cc1Cl
active: [15] 11.2 µM
not listed: [17] | [18] | [19] | [20]
inactive: all other assays above

CC1=NN(c2ccc(S(=O)(=O)O)cc2)C(=O)C1N=Nc1ccccc1 (stereo unspecified)
active: [15] 71 µM
not listed: [14] | [16] | [18] | [19] | [20]
inactive: all other assays above

CCN(CCC#N)c1ccccc1
not listed: [7]
inactive: all other assays above

NS(=O)(=O)c1ccccc1OC(F)(F)F
not listed: [1] | [16] | [17] | [19]
inactive: all other assays above

Nc1cc(Cl)cc(S(=O)(=O)O)c1O
not listed: [1] | [7]
inactive: all other assays above

CO[Si](CCCCl)(OC)OC
not listed: [14] | [19]
inactive: all other assays above

COc1ccc(OC)c(NC(=O)CC(C)=O)c1
not listed: [18] | [19] | [20]
inactive: all other assays above

CCC1COC(=O)O1 (stereo unspecified)
not listed: [17] | [19]
inactive: all other assays above

C=C[Si](C)(C)O[Si](C)(C)C=C
not listed: [16] | [17] | [19] | [20]
inactive: all other assays above

CCOC(=O)CC#N
not listed: [14] | [17] | [19] | [20]
inactive: all other assays above

CC(=O)N(CC(O)CO)c1c(I)c(C(=O)NCC(O)CO)c(I)c(C(=O)NCC(O)CO)c1I (stereo unspecified)
not listed: [7] | [17]
inactive: all other assays above

CCCCOC(=O)C(C)OC(=O)CCC (stereo unspecified)
not listed: [6] | [17] | [18] | [20]
inactive: all other assays above

C[C@@H]1C[C@H]2[C@@H]3C[C@H](F)C4=CC(=O)C=C[C@]4(C)[C@@]3(F)[C@@H](O)C[C@]2(C)[C@@]1(O)C(=O)CO
not listed: [6] | [7] | [15]
inactive: all other assays above

COc1ccc(/C=N/NC(=O)c2ccncc2)cc1OC
not listed: [6] | [17] | [20]
inactive: all other assays above

COCCOCCOCCOC
not listed: [6] | [17]
inactive: all other assays above

Nc1cc(S(=O)(=O)O)ccc1S(=O)(=O)O
not listed: [6] | [14] | [17]
inactive: all other assays above

Nc1ccnc(=O)[nH]1
not listed: [1] | [6] | [16] | [17]
inactive: all other assays above

CC(C)COC(=O)CCCCC(=O)OCC(C)C
not listed: [6] | [17]
inactive: all other assays above
